# Results published in PubChem BioAssay (NCATS).
# Inconclusive results are not listed. Entries that show only a call come without a potency. The source made the active and inactive calls. The call rests on the fitted dose curve; in most records, active means well fitted cell-killing curve with a large enough effect; inconclusive means small, poorly fitted or top-dose-only effect, or effect the other way; inactive means no such curve, though single readings can be large or run the other way.
# Assay: Quantitative High-Throughput drug screen in 47 multiple myeloma cell lines against the NCATS MIPE library collection: OPM2_DSMZ cell viability assay (AID 1919872); further: nearly all actives have a fitted effect of over 30% in size
# Settings: OPM2 myeloma viability, CellTiter-Glo ATP luminescence, 48 h; series mostly up to 45.8 µM
# Method in brief: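 Approved and investigational drugs from MIPE 4.0 were added by pin tool to 500 cells per well. After 48 hours at 37C, ATP-based CellTiter-Glo luminescence indicated remaining viability.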
row,Compound,outcome
1,C[C@]12CC[C@@H]3c4ccc(OC(=O)N(CCCl)CCCl)cc4CC[C@H]3[C@@H]1CC[C@@H]2OP(=O)(O)O,inactive
2,CN1C(=O)CCS(=O)(=O)C1c1ccc(Cl)cc1 (configuration not stated),inactive
3,CN1C(=O)COc2c(C(=O)NC3CN4CCC3CC4)cc(Cl)cc21 (configuration not stated),inactive
4,O=P1(N(CCCl)CCCl)NCCCO1 (configuration not stated),inactive
5,CC(C)C[C@H](CN)CC(=O)O,inactive
6,COc1cc(OC)c(OC)cc1C=O,inactive
7,O=C(O)CCCc1ccc(N(CCCl)CCCl)cc1,inactive
8,CCC1(c2ccc(N)cc2)CCC(=O)NC1=O (configuration not stated),inactive
9,C[C@]12CC[C@H]3[C@@H](CC[C@@]45O[C@H]4C(O)=C(C#N)C[C@]35C)[C@H]1CC[C@H]2O,inactive
10,CC(NC(C)(C)C)C(=O)c1cccc(Cl)c1 (configuration not stated),inactive
11,CC(C)c1cccc(C(C)C)c1O,inactive

# Assay: Quantitative High-Throughput drug screen in 47 multiple myeloma cell lines against the NCATS MIPE library collection: KMS11_JCRBsus cell viability assay (AID 1919873); further: nearly all actives have a fitted effect of over 50% in size; further: potency means the concentration at half of the fitted maximal effect
# Settings: KMS11 myeloma viability, CellTiter-Glo ATP luminescence, 48 h; series mostly up to 45.8 µM
# Excerpt: PI: Beverly A. Mock Ph.D.
# Laboratory of Cancer Biology and Genetics,
# Center for Cancer Research, National Cancer Institute,
# National Institute of Health, Bethesda, Maryland
# Drug resistance and disease progression are common in multiple myeloma (MM) patients, underscoring the need for new therapeutic combinations. […] We hypothesized that effective combinations would reduce MYC expression and enhance p16 activity. […] These preclinical data identify potentially useful drug combinations for evaluation in drug-resistant MM and reveal potential mechanisms of combined drug sensitivity.
# Described herein is the primary MIPE qHTS used to cherrypick compounds. Validated compounds were then further tested for potential synergistic activiy.
# [1] Peat TJ, Gaikwad SM, Dubois W, Gyabaah-Kessie N, Zhang S, Gorjifard S, Phyo Z, Andres M, Hughitt VK, Simpson RM, Miller MA, Girvin AT, Taylor A, Williams D, D'Antonio N, Zhang Y, Rajagopalan A, Flietner E, Wilson K, Zhang X, Shinn P, Klumpp-Thomas C, McKnight C, Itkin Z, Chen L, Kazandijian D, Zhang J, Michalowski AM, Simmons JK, Keats J, Thomas CJ, Mock BA. Drug combinations identified by high-throughput screening promote cell cycle transition and upregulate Smad pathways in myeloma. Cancer Lett. 2023 Aug 1;568:216284. doi: 10.1016/j.canlet.2023.216284. Epub 2023 Jun 24. PMID: 37356470; PMCID: PMC10408729.
# SEQUENCE No. (e.g., 1, 2, 3, etc.); […] (e.g., Cells, Incubation, Reagent, etc.); VALUE and DESCRIPTION.
# 1; Cells; 5 uL; white, solid bottom 1536-well Greiner assay plate.
# 2; Compounds; 23 nL; Kalypsis pin tool (Wako USA) equipped with a 1536-well pin head to transfer to the assay plates.
# 3; Incubation; 48 hours; 37C incubation.
# 4; Reagent;5uL; CellTiter Glo (Promega).
# 5; Detector; 425V; Luminescence; Viewlux PerkinElmer.
# NOTES (numbers refer to Sequence numbers above)
# 1. The cell-based screening methods employed in this study were like those previously published. Briefly, the corresponding myeloma cell lines were screened in 1,536-well plates with 500 cells, 5-uL per well for inhibition of cell viability (assessed by measuring ATP levels with CellTiterGlo).
# 2. NCATS MIPE 4.0 library of approved and investigational drugs were added using the Kalypsis pin tool. Wells treated with DMSO only for 100% viability and media only for 0% viability were used as controls.
# 3. The assay plates were covered and incubated for 48 hours in a 37C, 5% CO2 incubator with controlled humidity.
# 4. After 48 hours, CellTilter-GloTM luminescent substrate mix (Promega) reagent was added to the assay plate and plates we incubated for 5 min at room temperature.
# 5. Signal was measured as median relative luminescence units on a ViewLux (PerkinElmer) multiplate reader.
# [1] Heske CM, Davis MI, Baumgart JT, Wilson K, Gormally MV, Chen L, Zhang X, Ceribelli M, Duveau DY, Guha R, Ferrer M, Arnaldez FI, Ji J, Tran HL, Zhang Y, Mendoza A, Helman LJ, Thomas CJ. Matrix Screen Identifies Synergistic Combination of PARP Inhibitors and Nicotinamide Phosphoribosyltransferase (NAMPT) Inhibitors in Ewing Sarcoma. Clin Cancer Res. 2017 Dec 1;23(23):7301-7311. doi: 10.1158/1078-0432.CCR-17-1121. Epub 2017 Sep 12. PMID: 28899971; PMCID: PMC6636827.
row,Compound,Potency
1,C[C@]12CCC(=O)C=C1CC[C@@H]1[C@H]3CC[C@](C)(O)[C@@]3(C)CC[C@@H]12,42.9 µM (active)
2,C[C@]12CC[C@@H]3c4ccc(OC(=O)N(CCCl)CCCl)cc4CC[C@H]3[C@@H]1CC[C@@H]2OP(=O)(O)O,inactive
3,CC(C)C[C@H](CN)CC(=O)O,inactive
4,COc1cc(OC)c(OC)cc1C=O,inactive
5,O=C(O)CCCc1ccc(N(CCCl)CCCl)cc1,inactive
6,C[C@]12CC[C@H]3[C@@H](CC[C@@]45O[C@H]4C(O)=C(C#N)C[C@]35C)[C@H]1CC[C@H]2O,inactive
7,C[C@](O)(CS(=O)(=O)c1ccc(F)cc1)C(=O)Nc1ccc(C#N)c(C(F)(F)F)c1,inactive
8,CC(C)c1cccc(C(C)C)c1O,inactive

# Assay: Quantitative High-Throughput drug screen in 47 multiple myeloma cell lines against the NCATS MIPE library collection: KMS28BM_JCRB cell viability assay (AID 1919874); further: nearly all actives have a fitted effect of over 35% in size
# Settings: CellTiter-Glo ATP, 48 h; series mostly up to 45.8 µM
# Method in brief: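 Viability after 48 h drug exposure was measured as ATP-dependent luminescence. Cells, 500 per well, sat at 37 °C under 5% CO2; DMSO wells set 100%, media-only wells 0%.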
row,Compound,outcome
1,C[C@]12CC[C@@H]3c4ccc(OC(=O)N(CCCl)CCCl)cc4CC[C@H]3[C@@H]1CC[C@@H]2OP(=O)(O)O,inactive
2,CN1C(=O)CCS(=O)(=O)C1c1ccc(Cl)cc1 (configuration not stated),inactive
3,CC(C)C[C@H](CN)CC(=O)O,inactive
4,COc1cc(OC)c(OC)cc1C=O,inactive
5,CCC1(c2ccc(N)cc2)CCC(=O)NC1=O (configuration not stated),inactive
6,C[C@]12CC[C@H]3[C@@H](CC[C@@]45O[C@H]4C(O)=C(C#N)C[C@]35C)[C@H]1CC[C@H]2O,inactive
7,CC(NC(C)(C)C)C(=O)c1cccc(Cl)c1 (configuration not stated),inactive
8,CC(C)c1cccc(C(C)C)c1O,inactive
